Data on 40 compounds can be found in PubChem BioAssay (NCATS).

Each structure is given as a SMILES string. Records with an inconclusive call do not appear. Calls of active or inactive are those of the source. Calls come from the whole dose curve; as a rule, active = well fitted inhibition curve with a large enough effect; inconclusive = small, poorly fitted or top-dose-only effect; inactive = no such curve, though single readings can be large or run the other way.
% is set by controls: 0 for no effect and ±100 for the full control effect; potency is the fitted concentration of half-maximal effect.

The test system of the assay is Zika virus NS2B-NS3 protease (unlinked complex). As to the kind of experiment: Primary screen GU Rhodamine qHTS for Zika virus inhibitors: Unlinked NS2B-NS3 protease assay (AID 1347159). Note: nearly all actives have a fitted effect of over 60% in size. The conditions noted are these: Recombinant ZIKV NS2B-NS3 protease, Rhodamine110 substrate fluorescence; series mostly up to 107 µM; activity change, negative = inhibition: at the top concentration. From the text:
Avindra Nath, Ph.D., National Institute of Neurological Disorders and Stroke (NINDS), Bethesda, MD
Radhakrishnan Padmanabhan, Ph.D., Georgetown University (GU), Washington D.C.
Zika Virus causes congenital defects, including microcephaly and is associated with Guillain-Barre syndrome, eningoencephalitis and myelitis in infected adult. […] Using a target-based approach, we hope to establish a screening paradigm to uncover novel, cell-active NS2B-NS3 protease (Zika Virus) specific inhibitors from NCATS' collection of small molecules using qHTS.
Four assay panel was created to identify potential Zika Virus inhibitors. Namely, (1) GU unlinked NS2B-NS3 AMC tagged protease qHTS, (2) GU unlinked NS2B-NS3 Rhodamine tagged protease qHTS, (3) NINDS linked NS2B-NS3 AMC tagged protease qHTS, (4) NINDS linked NS2B-NS3 Rhodamine tagged protease qHTS. Active compounds were re-acquired and re-screened to confirm inhibition. Inhibitors were further screened against various confirmatory and counterscreens in dose response format.
Early Translation Branch (ETB)
National Center for Advancing Translational Sciences (NCATS), Rockville, MD
National Institute of Health (NIH), Bethesda, Maryland
Padmanabhan lab provided the NS2B hydrophilic domain and NS3 protease domain in a noncovalent complex used for the unlinked assay. Control compound aprotinin is obtained from Thermo Scientific (#78432; Waltham, Massachusetts). Rhodamine110 substrate ([N-Cbz]-Nle-Lys-Arg-Arg-Rhod110-Arg-Arg-Lys-Nle-[N-Cbz]) was purchased from either Genscript or Bachem.
1536-well Protease (Rhodamine110 Substrate) Assay:
Briefly, 3 microL of enzyme (25 nM final concentration), in assay buffer (10 mM Tris-HCl pH 8.0 with 0.01% Tween 20) were dispensed into a 1,536-well solid-bottom black plate (Greiner Bio One, Monroe, NC). Twenty-three nL of compounds (final concentration range 7.28 nM to 114 microM) or control Aprotinin (final concentration range 3.47 nM to 114 microM) were transferred via Wako Pin-tool (Wako Automation, Richmond, VA). Samples were incubated (room temperature, protected from light) for 15 minutes followed by a 1 microL Rhodamine110 substrate addition (1.5 microM final concentration). Plates were then immediately read on a ViewLux High-throughput CCD imager (PerkinElmer, Waltham, MA) equipped with FITC fluorescence optics (480(20) nm excitation, 540(25) nm emission), then incubated (room temperature, protected from light) for 15 minutes (~15% conversion). The change in fluorescence intensity over the 15-minute reaction period was normalized against no-inhibitor and no-enzyme controls and the resulting percent inhibition data were fitted to a 4-parameter Hill equation. Aprotinin was used as intraplate control.
With `N#C[C@@H]1C[C@@H]2C[C@@H]2N1C(=O)[C@@H](N)C12CC3CC(CC(O)(C3)C1)C2`, the “activity change, negative = inhibition” value is -18.9% (inactive).
Still for that read-out and setting: then `COC(=O)/C=C/C(=O)N(O)CCCCNCc1ccc(COC(=O)Nc2cccc3ccccc23)cc1`, with 4.15% (inactive).
`CN(CC(=O)N(Cc1ccc(C2CCCCC2)cc1)c1ccc(C(=O)O)cc1)S(=O)(=O)c1c(F)c(F)c(F)c(F)c1F`: the Potency is 2.51 µM (active).
In the case of `CCS(=O)(=O)N(Cc1cccnc1)c1cccc(-c2ccc(C#N)cc2)c1`, the “activity change, negative = inhibition” value was 19.6% (inactive).
On the same count and under the same terms, under `C[C@@H](CN1CCC(n2c(=O)[nH]c3cc(Cl)ccc32)CC1)NC(=O)c1ccc2ccccc2c1` stands 181% (inactive); under `Cc1ccc2c(Nc3ccc(Cl)cc3)nccc2c1Nc1ncccc1-c1ncnc2nc[nH]c12`, -4.68% (inactive); under `CCNC(=O)[C@@H]1CCCN1C(=O)[C@H](CCCN=C(N)N)NC(=O)[C@H](CC(C)C)NC(=O)[C@@H](CC(C)C)NC(=O)[C@H](Cc1ccc(O)cc1)NC(=O)[C@H](CO)NC(=O)[C@H](Cc1c[nH]c2ccccc12)NC(=O)[C@H](Cc1cnc[nH]1)NC(=O)[C@@H]1CCC(=O)N1`, 0% [at 57.1 µM] (inactive).
Still for that read-out and setting: under `FC(F)(F)c1ccc(CNc2ccc(Cc3c[nH]c4ncccc34)cn2)cc1` stands -8.17% (inactive); under `CC1CCC(n2c3cnccc3c3cnc(Nc4ccc5c(n4)CCN(C(=O)CO)C5)nc32)CC1` (stereo not given), 2.52% (inactive); under `COc1ccccc1-c1cc(Nc2cccc(CS(N)(=O)=O)c2)ncn1`, 7.55% (inactive).
Regarding `Cc1ccc(C(=O)N2CCN(c3ccc([N+](=O)[O-])cc3)CC2)cc1Cl`, the “activity change, negative = inhibition” value was -13.6% (inactive).
The same measure, in the same setting: then `CCOC(=O)c1cccc(CNc2ccc(N(C)C(=O)Nc3ccccc3)cc2)c1`, with 8.9% (inactive); and `Clc1ccccc1CNCC1CCC(CNCc2ccccc2Cl)CC1` (stereo not given), with 80.7% (inactive).
Consider `CCCc1c(C(C)C)nc(C(C)C)c([C@@H](C)O)c1-c1ccc(F)cc1O`, for which the Potency was 14.1 µM (active).
Consider `COc1ccc(-c2cc(C(O)C3CCCCN3)c3ccccc3n2)cc1` (stereo not given), for which the “activity change, negative = inhibition” value was 14.1% (inactive).
On the same count and under the same terms, under `CC(=O)N[C@@H](CC(=O)O)C(=O)N[C@@H](CCC(=O)O)C(=O)N[C@H](C(=O)N[C@@H](CC(=O)O)C(=O)Nc1ccc2c(C)cc(=O)oc2c1)C(C)C` stands 0% (inactive); under `Fc1ccccc1CNCc1ccc(-c2ccnc3[nH]ccc23)cc1`, 79.4% (inactive).
As for `C[N+]1(C)[C@@H]2CC[C@H]1CC(OC(=O)C(O)c1ccccc1)C2` (stereo not given in full), the “activity change, negative = inhibition” value was 0% (inactive).
Take `CC(=O)Nc1ccc(C(=O)Nc2ccccc2N)cc1`: the “activity change, negative = inhibition” value is 2.37% [at 57.1 µM] (inactive).
On the same count and under the same terms, under `CC(=O)c1c(OCCN2CCCCC2)c(OCCC(C)c2ccc(F)cc2)c2oc(C)nc2c1C` (stereo not given) stands 65.4% (inactive); under `N#Cc1ccc2c(c1)CCN(CCC1CCC(NC(=O)c3ccnc4ccccc34)CC1)C2` (stereo not given), 84% (inactive); under `COc1cc2ncnc(Nc3ccc(Oc4ccccc4)cc3)c2cc1OC`, 48.2% (inactive).
On to `Cc1cc(N=Nc2ccc(S(=O)(=O)Nc3ccccn3)cc2)c(N)cc1O`, for which the “activity change, negative = inhibition” value is 0% (inactive).
Same read-out and setting: under `COc1c(N2CC3CCCNC3C2)c(F)cc2c(=O)c(C(=O)O)cn(C3CC3)c12` (stereo not given) stands 10.3% (inactive); under `N#Cc1c[nH]c2c(C(=O)N3CCN(CCc4ccc(F)cc4)CC3)cccc12`, 53.7% (inactive).
On the same count and under the same terms, then `C=CC(=O)Nc1cccc(Nc2nc(Nc3ccc(Oc4ccnc(C(=O)NC)c4)cc3)ncc2F)c1`, with 45.6% (inactive); and `CC1(C)SC2C(NC(=O)[C@H](NC(=O)N3CCNC3=O)c3ccccc3)C(=O)N2C1C(=O)O` (stereo not given in full), with 0% (inactive).
Still for that read-out and setting: then `CCCCOc1ccc(-c2cncc(C(=O)NCc3cccnc3N3CCOCC3)c2)cc1Cl`, with -20.3% (inactive); and `CN(C)C(=O)c1cc2cnc(Nc3ccc(N4CCNCC4)cn3)nc2n1C1CCCC1`, with 8.82% (inactive); and `C=C1[C@@H](C2=CC(=O)OC2)CC[C@@]2(O)[C@@H]1CC1[C@H]2CC[C@@H]2C[C@@H](O[C@H]3O[C@@H](C)[C@@H](O[C@@H]4O[C@H](CO[C@@H]5O[C@H](CO)[C@@H](O)[C@H](O)[C@H]5O)[C@@H](O)[C@H](O)[C@H]4O)[C@H](OC)[C@H]3O)CC[C@]12C` (stereo not given in full), with -6.08% [at 32.5 µM] (inactive).
Consider `CN([C@H]1c2cc(OCCCC(F)(F)F)ccc2OC(C)(C)[C@@H]1O)S(C)(=O)=O`, for which the “activity change, negative = inhibition” value is -8.28% (inactive).
On to `CN(CCCNC(=O)c1ccc2nc3c(c(Cl)c2c1)CCCC3)Cc1ccccc1`, for which the “activity change, negative = inhibition” value is 46.2% (inactive).
The same measure, in the same setting: then `Cc1cc(C)c(-c2csc(NC(=O)c3ccccc3)n2)c(C)c1`, with 60.8% (inactive); and `Cc1cc2nc(NCCCO)n(CC(=O)c3cc(C(C)(C)C)c(O)c(C(C)(C)C)c3)c2cc1C`, with 0% (inactive).
On the same count and under the same terms, under `CCOP(=O)(Cc1ccc(C(=O)Nc2ccc(Br)cc2C#N)cc1)OCC` stands 0% [at 57.1 µM] (inactive); under `Cc1nc(C)c2c(n1)N(Cc1ccc(-c3ccccc3-c3nn[nH]n3)cc1)C(=O)CC2`, -22% (inactive); under `CC(CCC1(O)OC2CC3C4CC=C5CC(O[C@@H]6O[C@H](CO)[C@@H](O[C@@H]7O[C@H](CO)[C@@H](O)[C@H](O)[C@H]7O)[C@H](O)[C@H]6O[C@@H]6O[C@@H](C)[C@H](O)[C@@H](O)[C@H]6O)CCC5(C)C4CCC3(C)C2C1C)CO[C@@H]1O[C@H](CO)[C@@H](O)[C@H](O)[C@H]1O` (stereo not given in full), 1.68% [at 32.5 µM] (inactive).
Regarding `O=C(CCCCCCC(=O)Nc1ccc(C2OC(CSc3nc(-c4ccccc4)c(-c4ccccc4)o3)CC(c3ccc(CO)cc3)O2)cc1)NO` (stereo not given), the Potency is 39.8 µM (active).
Take `CN(C)CC(=O)Nc1ccc2[nH]c(=O)c3ccccc3c2c1`: the “activity change, negative = inhibition” value was -2.26% (inactive).
Same read-out and setting: then `CN(C)CCCNc1nc(CN2CCN(C(c3ccc(Cl)cc3)c3ccc(Cl)cc3)CC2)nc2ccccc12`, with 218% (inactive).
